High-throughput results: PubChem BioAssay, National Center for Advancing Translational Sciences (NCATS)
FMDV antiviral: antivirals against foot and mouth disease virus | FMDV antiviral cell-based qHTS | Potency, µM (top dose mostly 57.9 µM), hits mostly inhibitors | 410,000 compounds, 1.2% hits; calls by dose curve; tested in HEK293T cells; note: read-out not given here; nearly all actives have a fitted effect of over 45% in size
HCMV inh: blocks human cytomegalovirus replication. HFF cells, HCMV-luciferase reporter, 72 h; active compounds read low. activity change, negative = inhibition, % at 57.5 µM. 410,000 compounds, 4.5% hits; in the data active = activity change below about -60%; inconclusive = no clear call, values can overlap the other calls; inactive = above about -39%
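Inhibition of viral replication was scored as loss of reporter luminescence in HFFs infected with HCMV-luciferase (MOI 1 PFU/cell) for 72 h; compounds tested at 2 doses, normalized to buffer and Salinomycin controls.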
LASV entry inh: inhibitors of Lassa virus binding or cell entry | Lassa virus pseudotype entry inhibition, cell reporter | 300,000 compounds, 1.2% hits | Potency, µM (titrated, usually from 37.9 µM), actives largely listed as inhibitors; calls by dose curve; tested in HEK293 cells; note: nearly all actives have a fitted effect of over 50% in size
HCV inhibitor: inhibitors of hepatitis C virus infection | 340,000 compounds, 3.4% hits | Potency, µM (titrated, usually from 41.8 µM), usual class: inhibitors | Huh7.5.1 HCVcc-Cre infection, luciferase reporter, 44 h; active = well fitted inhibition curve with a large enough effect; inconclusive = small, poorly fitted or top-dose-only effect, or another doubt; inactive = no such curve, though single readings can be large or run the other way
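1,000 cells/well; 4 h culture; + compound; + HCVcc-Cre (~0.5 moi); 44 h; luciferase substrate, RT 15 min; read 15 sec.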
MARV entry inh: Marburg virus entry inhibition | Marburg virus pseudotyped entry inhibition, cell reporter | Potency, µM (series often up to 37.8 µM), hits mostly inhibitors | 300,000 compounds, 1.8% hits | AID 540276; calls by dose curve; tested in HEK293 cells
Each line names hits and unclear results; the compound was inactive in the other large screens. Compounds with a hit are over-represented: about 7.9% of the library has one in this group of screens.

COc1ccccc1Cn1c(C)c(C(=O)NCc2cccc(C)c2)sc1=O	HCMV inh -61 (no result: LASV entry inh, HCV inhibitor, MARV entry inh)
Cc1ccc2cc(CN(Cc3ccco3)C(=O)c3cccs3)c(=O)[nH]c2c1	LASV entry inh inconclusive, HCV inhibitor inconclusive, MARV entry inh 1.26µM
OC(COCc1ccc(Cl)cc1)CN1CCN(CC(O)COCc2ccc(Cl)cc2)CC1 (stereo not drawn)	FMDV antiviral inconclusive, HCMV inh inconclusive, LASV entry inh inconclusive, HCV inhibitor 11.2µM, MARV entry inh inconclusive
CCOC(=O)c1[nH]c(C)c(CN(CCc2ccccc2)C(=O)CCC(=O)O)c1C	none
CC(=O)NCCNC(=O)c1cnn(-c2nccc(-c3cc(C)sc3C)n2)c1C	none (no result: HCMV inh, LASV entry inh, HCV inhibitor, MARV entry inh)
Cc1ccc([C@H]2C[C@H](c3cccs3)n3nc(N)nc3N2)cc1	none (no result: FMDV antiviral, HCMV inh, LASV entry inh, HCV inhibitor)
CCC(C)(C)NC(=O)C(c1ccc(F)cc1)N(Cc1cccc(OC)c1)C(=O)c1cnccn1 (stereo not drawn)	none
COc1ccc(C(=O)n2cnc(N)n2)cc1	none
Cc1cccc(C)c1OCC(=O)Nc1cccc(S(=O)(=O)N2CCCCCC2)c1	none (no result: LASV entry inh, HCV inhibitor, MARV entry inh)
CCOc1ccccc1NC(=O)C1CCN(C(=O)Cc2ccccc2)CC1	LASV entry inh inconclusive, HCV inhibitor 2.24µM
COCCCNC(=O)c1c(NC(=O)c2cc(=O)c3ccccc3o2)sc2c1CCCC2	none (no result: HCV inhibitor)
CCOc1ccc(C2c3[nH]c4ccccc4c3CCN2C(=O)CCc2ccccc2)cc1 (stereo not drawn)	HCMV inh -84, LASV entry inh inconclusive (no result: HCV inhibitor, MARV entry inh)
COc1ccc(NC(=O)c2ccc3c(c2)c(C)c(C)n3Cc2ccc(F)cc2)c(OC)c1	HCMV inh active (no result: HCV inhibitor, MARV entry inh)
COc1cccc(-c2ccnc(-n3ncc(C(=O)NCC(C)(C)CN(C)C)c3C)n2)c1	none (no result: HCMV inh, LASV entry inh, HCV inhibitor, MARV entry inh)
CCc1nc(Sc2nc(C)cc(C)n2)c2oc3ccccc3c2n1	HCMV inh -86, HCV inhibitor inconclusive, MARV entry inh inconclusive
Cc1ccc2c(c1)nnn2C1CCN(CC(=O)N(c2ccccc2)c2ccccc2)CC1	HCMV inh -70, HCV inhibitor inconclusive (no result: LASV entry inh, MARV entry inh)
CCCCC(=O)N=c1sc2c(OC)ccc(OC)c2n1C	none (no result: LASV entry inh, MARV entry inh)
CC(C)C[C@@H](CN1CCC[C@H]1CN1C(=O)C(=O)NC[C@@H]1Cc1ccccc1)N1C[C@H](Cc2ccc(O)cc2)N(CC2CCCCCC2)C(=O)C1=O	HCMV inh -103.0 (no result: LASV entry inh, HCV inhibitor, MARV entry inh)
Cc1cnc(NC(=O)CC(C)c2ccccc2)s1 (stereo not drawn)	HCMV inh -68, HCV inhibitor inconclusive, MARV entry inh inconclusive
COc1ccc(C(CC(=O)N2CCOCC2)c2c(OC)cc(OC)c3ccc(=O)oc23)cc1 (stereo not drawn)	none (no result: LASV entry inh, MARV entry inh)
C=CCn1c(SCN2C(=O)c3ccccc3C2=O)nc2ccc(Cl)cc2c1=O	FMDV antiviral 15.8µM
Cn1cc([N+](=O)[O-])c(C(=O)Nc2ccn(Cc3c(F)c(F)cc(F)c3F)n2)n1	HCMV inh -92, HCV inhibitor inconclusive
CC(C)Oc1ccc(C(=O)NC(=S)Nc2ccc(CN3CCOCC3)cc2)cc1	FMDV antiviral inconclusive, HCV inhibitor inconclusive, MARV entry inh inconclusive
CCOC(=O)c1c(C)[nH]c(NC(=O)NNC(=O)c2ccccc2Cl)c1C	HCV inhibitor 11.2µM (no result: LASV entry inh, MARV entry inh)
CN1c2ccccc2[C@@]2(O)C(=O)[C@@]1(C)[C@H]1Cc3ccccc3[C@H]12	none (no result: FMDV antiviral, HCMV inh, LASV entry inh, HCV inhibitor)
COc1ccc(Nc2nc3ccccc3nc2NS(=O)(=O)c2ccc(Cl)cc2)cc1OC	none (no result: HCV inhibitor)
COc1ccc(Nc2oc(COc3ccc(OC)cc3)nc2C#N)cc1	HCMV inh -69.7, LASV entry inh inconclusive, HCV inhibitor inconclusive, MARV entry inh 6.51µM
O=C(Nc1cccc(F)c1)C1CCN(c2nnnn2-c2ccccc2)CC1	FMDV antiviral 17.8µM, LASV entry inh inconclusive
Cc1cccc(CNC(=O)c2cnn(-c3ncc(C)c(-c4ccc(F)cc4)n3)c2C)n1	none (no result: HCMV inh, LASV entry inh, HCV inhibitor, MARV entry inh)
COc1ccc(-c2csc(NC(=O)CC(C)C)n2)cc1	FMDV antiviral inconclusive, LASV entry inh 13µM, MARV entry inh inconclusive
COc1cc(C2c3cc4c(cc3OC(NNC(N)=S)C2C)OCO4)cc(OC)c1OC (stereo not drawn)	HCMV inh -81, LASV entry inh inconclusive, MARV entry inh inconclusive
Cc1cc(NC(c2ccc(Cl)cc2)c2ccc3cccnc3c2O)no1 (stereo not drawn)	HCMV inh -98, LASV entry inh inconclusive, HCV inhibitor 2.5µM, MARV entry inh inconclusive
CCCCC[C@H](C)N1C[C@@H](COCc2ccccc2)Oc2cc(N3CC[C@H](N(C)C)C3)ccc2S1(=O)=O	HCMV inh inconclusive (no result: LASV entry inh, HCV inhibitor, MARV entry inh)
COc1ccc(C(CC(=O)N2CCCC2)c2c(OC)cc(OC)c3ccc(=O)oc23)cc1 (stereo not drawn)	HCV inhibitor 2.8µM (no result: LASV entry inh, MARV entry inh)
CC(C)(C)C(=O)NCCc1csc2nc(-c3ccc(F)cc3)nn12	FMDV antiviral inconclusive (no result: HCV inhibitor, MARV entry inh)
